Only some compounds are listed: those with a hit (about 22% of all), similar ones and a draw of the others.
CYP2C19 act: cytochrome P450 2C19 (human) activation; recombinant CYP2C19, luciferin-H EGE luminescence; active compounds read high; 0 = fully inhibited enzyme, 1 = untreated enzyme; activation factor at 5 µM; 96,000 tested, under 10 active; AID 1025;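 active = activation factor of at least 2 at 5 µM in the primary screen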
Target sequence (P33261 whole entry, looked up): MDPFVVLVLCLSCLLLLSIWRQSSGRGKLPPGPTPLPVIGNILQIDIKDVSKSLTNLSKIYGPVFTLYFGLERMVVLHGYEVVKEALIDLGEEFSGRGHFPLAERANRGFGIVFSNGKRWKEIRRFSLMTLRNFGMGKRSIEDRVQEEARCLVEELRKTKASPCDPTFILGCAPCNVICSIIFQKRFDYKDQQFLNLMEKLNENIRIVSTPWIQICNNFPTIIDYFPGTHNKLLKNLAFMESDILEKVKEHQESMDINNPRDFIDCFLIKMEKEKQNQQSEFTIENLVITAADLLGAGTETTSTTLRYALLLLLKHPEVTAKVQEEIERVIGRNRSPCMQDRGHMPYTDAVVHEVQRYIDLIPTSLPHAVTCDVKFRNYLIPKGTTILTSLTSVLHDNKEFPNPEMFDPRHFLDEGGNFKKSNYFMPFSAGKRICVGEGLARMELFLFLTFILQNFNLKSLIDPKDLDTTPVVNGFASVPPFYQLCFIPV
CYP2C19 inhib: inhibitors of human CYP2C19. actives 21% (n = 96,000). P33261. inhibition, % at 5 µM. CYP2C19 Supersomes, luciferin-H EGE luminescence, 30 min;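 active = CYP2C19 inhibition above a set limit at 5 µM in the primary screen, cut at about 50% in these data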
CYP2C9 inhib: human CYP2C9 inhibition. AID 777. inhibition, % at 5 µM. actives 20% (n = 96,000). P11712. CYP2C9 Supersomes, luciferin-H conversion, luminescence;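 active = blocking of liver enzyme CYP2C9 beyond about 50% at 5 µM, limit read from the data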
Measles CPE: protection of cells from measles virus; Measles virus-infected cells, CPE protection, absorbance; protection (pct of control), % at 4 µM; actives 1.5% (n = 140,000); AID 841; in the data active = protection mostly above about 24%, no sharp cut-off; inactive = mostly below about 26%
CYP2C9 activ: CYP2C9 (human) activation | activation factor at 5 µM | actives 1.4% (n = 96,000) | recombinant CYP2C9, luciferin-H conversion, luminescence; active compounds read high; factor 1 = untreated enzyme, 0 = blocked;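 active = activation factor of 2 or more for CYP2C9 at a 5 µM dose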
Large screens that a line does not name were inactive.

O=C(COC(=O)c1cc(-c2ccc(Cl)s2)nc2ccccc12)NCc1ccco1	none
CCC(C)(C)n1nnnc1C(c1cc2cc(C)ccc2[nH]c1=O)N1CCCC1 (configuration not stated)	none
COc1ccc2[nH]c(=O)c(CN(C(=O)c3ccncc3)C(C)C)cc2c1	CYP2C9 inhib 50 (no result: Measles CPE)
COc1cc(OC)c(NC(=S)Nc2cc(Cl)cc(Cl)c2)cc1Cl	none (no result: CYP2C19 act, CYP2C19 inhib, CYP2C9 inhib, CYP2C9 activ)
Cc1ccc(NC(=O)C2=C(O)c3sccc3N(C)S2(=O)=O)cc1	CYP2C9 inhib 63.6
O=C(/C=C/c1ccccc1Cl)NCCN1CCOCC1	none
Cc1cc2n(n1)C(c1sccc1C)Nc1ccccc1-2 (configuration not stated)	CYP2C19 inhib 66, CYP2C9 inhib 56
NC(=O)c1sc2nc3c(c(-c4cccs4)c2c1N)CCCCC3	Measles CPE 60.8
CCOC(=O)C1=C(C)NC(=O)NC1C1CC=CCC1 (configuration not stated)	CYP2C19 inhib 52
CCOC(=O)c1c(-c2ccco2)csc1N	none
Cc1cc(=O)[nH]c2n[nH]c(-c3ccccc3)c12	CYP2C19 inhib 78.2
CCC(=O)N(CCc1ccccc1C)Cc1cc2cc3c(cc2[nH]c1=O)OCO3	none
Cc1cccc(NC(=S)NC2CCN(Cc3ccccc3)CC2)c1C	none (no result: CYP2C19 act, CYP2C19 inhib, CYP2C9 inhib, CYP2C9 activ)
COC(=O)C1CCN(Cc2ccc(C)cc2)CC1	CYP2C19 inhib 85
CCC(Oc1ccccc1)C(=O)Nc1ccc(S(=O)(=O)N2CCOCC2)cc1 (configuration not stated)	none (no result: CYP2C19 act, CYP2C19 inhib, CYP2C9 inhib, CYP2C9 activ)
O=C(Cc1coc2ccc3ccccc3c12)NCc1ccccc1	CYP2C19 inhib 86, CYP2C9 activ 2.8
C/C(=N\N=C\c1cccc(F)c1)c1nnn(-c2nonc2N)c1C	none (no result: CYP2C19 act, CYP2C19 inhib, CYP2C9 inhib, CYP2C9 activ)
CCc1cccc(NC(=O)Cn2ncn3c(cc4ccccc43)c2=O)c1	none
CCC(C)n1cnc2c(c1=O)c1nc3ccccc3nc1n2-c1ccc2c(c1)OCCO2 (configuration not stated)	none
c1csc(Cc2nn3c(-c4ccncc4)nnc3s2)c1	CYP2C19 inhib 98, CYP2C9 inhib 80
COc1ccccc1-c1cn(S(=O)(=O)c2ccc(C)cc2)nc1N	CYP2C9 inhib 56.2
N/C(Cc1ccc([N+](=O)[O-])cc1)=N\OC(=O)c1ccc2ccccc2c1	none
Cc1ccc(CN2C(=O)C3CCCN3c3ccc(C#N)cc32)cc1 (configuration not stated)	none
NC(=O)c1cnccn1	none (no result: CYP2C19 act, CYP2C19 inhib, CYP2C9 inhib, CYP2C9 activ)
C=C(Cl)COc1ccc2c(CCCC)cc(=O)oc2c1	CYP2C19 inhib 91, CYP2C9 inhib 92
CCOC(=O)c1c(CN2CCC(C)CC2)oc2ccc(OC)cc12	CYP2C19 inhib 52.5
O=c1[nH]cc(F)c(=O)[nH]1	none (no result: CYP2C19 act, CYP2C19 inhib, CYP2C9 inhib, CYP2C9 activ)
Cc1cccc2cc(COC(=O)c3cccs3)c(=O)[nH]c12	none (no result: CYP2C19 act, CYP2C19 inhib, CYP2C9 inhib, CYP2C9 activ)
CC(C)C1N=C(c2ccc3c(c2)OCO3)CC(c2ccccc2O)N1 (configuration not stated)	CYP2C19 inhib 54, CYP2C9 inhib 61
CCCC(=O)Nc1ccc(NC(=O)c2cccc(OC)c2)nc1	none
Cc1ccsc1C1NC(=O)c2c(sc3c2CCN(C)C3)N1 (configuration not stated)	none
Cc1ccnc2nc(C(=O)Nc3ccc4c(c3)OCO4)nn12	CYP2C19 inhib 75
COc1cccc(C(=O)OCn2nnc3ccccc3c2=O)c1	CYP2C19 inhib 81.0
COc1ccc(-n2nnc3c(=O)n(Cc4cc(C)ccc4C)cnc32)cc1	CYP2C9 inhib 72
COc1ccc(Oc2cc(C(F)(F)F)cnc2C(N)=O)cc1	CYP2C19 inhib 67
O=c1/c(=C\c2ccc(O)cc2)sc2n1C(c1ccccc1)C(c1ccccc1)=NN=2 (configuration not stated)	CYP2C9 inhib 56
O=C(Cn1ncc2c(=O)oc3ccccc3c21)NCC1CCCO1 (configuration not stated)	none
Fc1cc(Br)ccc1NC(=S)NCCc1ccccc1	CYP2C19 inhib 76.4
Cn1c(N)c(C(=O)COC(=O)c2cccc(S(=O)(=O)N3CCCCC3)c2)c(=O)n(C)c1=O	none (no result: CYP2C19 act, CYP2C19 inhib, CYP2C9 inhib, CYP2C9 activ)
CC(C)Oc1ccc(CNC(=S)N/N=C/c2cccnc2)cc1	none
CCCCNS(=O)(=O)c1ccc(S(=O)(=O)N2CCC3(CC2)OCCO3)cc1	none (no result: CYP2C19 act, CYP2C19 inhib, CYP2C9 inhib, CYP2C9 activ)
CN1C(=O)c2ccccc2N(C)C1c1ccc2c(c1)OCO2 (configuration not stated)	CYP2C19 inhib 81, CYP2C9 inhib 69
Cc1cc(C(=O)N2CCN(c3ccc([N+](=O)[O-])cc3)CC2)no1	none (no result: CYP2C19 act, CYP2C19 inhib, CYP2C9 inhib, CYP2C9 activ)
CCC(=O)Oc1ccc(-c2nc(-c3cccnc3)no2)cc1	CYP2C19 inhib 68, CYP2C9 inhib 70
O=C(CN1CCCC1)NC12CC3CC(CC(C3)C1)C2	none (no result: CYP2C19 act, CYP2C19 inhib, CYP2C9 inhib, CYP2C9 activ)
Cc1cc(SCNC(=O)c2ccccc2)ncn1	none
CC1=C(C(=O)OC(C)C)C(c2ccncc2)n2ncnc2N1 (configuration not stated)	none
COC(=O)Cc1[nH]nc2c1C(C1C=CCCC1)C(C#N)=C(N)O2 (configuration not stated)	CYP2C19 inhib 70.2, CYP2C9 inhib 60.2
Cc1ccc(NS(=O)(=O)c2cccc(C(=O)O)c2)cc1S(=O)(=O)N1CCCCC1	none (no result: CYP2C19 act, CYP2C19 inhib, CYP2C9 inhib, CYP2C9 activ)
Cc1ccc(C)c(NC(=O)CSc2nc3[nH]ncc3c(=O)[nH]2)c1	none (no result: CYP2C19 act, CYP2C19 inhib, CYP2C9 inhib, CYP2C9 activ)
COc1cccc(NC(=O)CSC2=C(C#N)C(c3ccco3)C3=C(CCCC3=O)N2)c1 (configuration not stated)	CYP2C19 inhib 59.8, CYP2C9 inhib 66.0
O=C(CSc1nnc(C2COc3ccccc3O2)o1)NC1CCCCC1 (configuration not stated)	CYP2C19 inhib 50, CYP2C9 inhib 58
O=C(CN1CCC(n2nnc3cc(F)ccc32)CC1)NNC(=O)c1ccccc1	none
COc1ccccc1OCC(=O)c1[nH]c(C)c(C(C)=O)c1C	none
CCCCCCC1/C(=N/O)CCC1C(=O)OC (configuration not stated)	CYP2C19 inhib 66.1
Cc1ccc(/S(C)=N/S(=O)(=O)c2ccc(C)cc2)cc1 (configuration not stated)	none
Cc1ccc(NC(=O)CSCC(=O)N2c3ccccc3CCc3ccccc32)cc1	CYP2C19 inhib 54, CYP2C9 inhib 63
COc1ccc(C(=O)OCn2nnc3ccccc3c2=O)cc1OC	none
Cc1ccc(CNC(=O)C(NS(=O)(=O)c2cccc3nsnc23)c2ccccc2)cc1 (configuration not stated)	none (no result: CYP2C19 act, CYP2C19 inhib, CYP2C9 inhib, CYP2C9 activ)
O=C(CSCc1nc2ccccc2[nH]1)Nc1ccc2ccccc2c1	CYP2C9 inhib 58
COc1ccccc1-c1cc(C(=O)NC(C)C)no1	CYP2C9 activ 4
CC(C)NS(=O)(=O)c1ccc(Oc2ncc(C(F)(F)F)cc2Cl)cc1	none
c1ccc(-n2ncc3c(N4CCN(CCOc5cccc6ccccc56)CC4)ncnc32)cc1	CYP2C9 inhib 76
CC(C)c1ccc(C2C(C#N)=C(N)N3C(=C2C#N)Sc2ccccc23)cc1 (configuration not stated)	CYP2C19 inhib 67
c1ccc(-c2nc(N3CCN(c4ccccc4)CC3)nc(-n3ccnc3)n2)cc1	CYP2C19 inhib 52, CYP2C9 inhib 66, Measles CPE 38
COc1ccc(Cl)cc1S(=O)(=O)N1CCN=C1C	CYP2C19 inhib 90
Cn1c(=O)c2c(SCC(=O)NCc3ccco3)nc(CC(C)(C)C)nc2n(C)c1=O	CYP2C19 inhib 59.4, CYP2C9 inhib 51.6

High-throughput results deposited in PubChem BioAssay by several laboratories.
